Experimental data published in ChEMBL document CHEMBL4513216, “Probing the Open Global Health Chemical Diversity Library for Multistage-Active Starting Points for Next-Generation Antimalarials” (ACS Infect Dis, 2020).
Among all 69,000 compounds or so, about 8,600 (12%) showed an effect of 50% or more. The list comes from a sample in which strong results are over-represented; it also holds similar structures and randomly drawn compounds.

System: Plasmodium berghei
Assay: Screen against P. berghei liver stage (PbLuc), transformed with Luciferase, at 10uM
Format: functional, HepG2
Conditions: tested at 10 uM

**Q.** For `Fc1ccc(-c2cnc(CN3CCn4c(nnc4C4CC4)C3)o2)cc1`, which INHIBITION is on record?
**A.** 21.8%

**Q.** For `Fc1ccccc1CN(CCCn1ccnc1)CC1CCOC1` (configuration not stated), which INHIBITION is on record?
**A.** 1.62%

**Q.** How did the INHIBITION turn out when `Cc1ccc(C(=O)Cc2c(Cl)nc3n(C)c(=O)n(C)c(=O)n23)cc1` was run?
**A.** 85%

**Q.** How did the INHIBITION turn out when `Cc1ccc(N2CC3(COCCN(Cc4ccncc4)C3)OCC2=O)s1` (configuration not stated) was run?
**A.** -36%

**Q.** For `O=C(NCc1ccco1)[C@@H]1CCO[C@@H]2CCN(c3ccncn3)C[C@H]21`, which INHIBITION is on record?
**A.** 10%

**Q.** `CCOCC1CN(S(=O)(=O)c2ccccc2)Cc2nccn2C1` (configuration not stated) was tested. Which INHIBITION did it give?
**A.** 34%

**Q.** With `CN(C)c1cnn(CC(=O)N2CCN(Cc3cccs3)CC2)c(=O)c1` as the compound, how does the INHIBITION read?
**A.** 65.7%

**Q.** For `C=C(C)COc1cccc(C(=O)N2CCC3(CC2)CN(C)CCN3C)c1`, which INHIBITION is on record?
**A.** 46.1%

**Q.** `COc1ccc(CC(=O)NCCCc2nnc3nc(C)cc(C)n23)cc1` was tested. Which INHIBITION did it give?
**A.** 52.7%

**Q.** Which INHIBITION does the source give for `Cc1ccc2c(ccn2CCC(=O)NC[C@@H]2CCCN3CCCC[C@H]23)c1` here?
**A.** -3.95%

**Q.** How did the INHIBITION turn out when `CCn1nc(C)c2c1cnn2CCNS(=O)(=O)Cc1ccccc1` was run?
**A.** 47.4%

**Q.** With `Cc1ccsc1CN1C[C@@H]2COC[C@]2(CNC(=O)c2ccco2)C1` as the compound, how does the INHIBITION read?
**A.** 63.7%

**Q.** For `CCCC(=O)N1CCC(c2ncc3c(n2)CCNC3)CC1`, which INHIBITION is on record?
**A.** -28.6%

**Q.** `O=C(c1cnc(-c2cnccn2)s1)N1CCCC(n2cccn2)C1` (configuration not stated) was tested. Which INHIBITION did it give?
**A.** 10%

**Q.** For `O=C(Cn1cc(-c2ccccc2)ncc1=O)Nc1ncc[nH]1`, which INHIBITION is on record?
**A.** 81%

**Q.** With `COCC(=O)N1CCCC(Cc2cnc(-c3c(C)n[nH]c3C)cn2)C1` (configuration not stated) as the compound, how does the INHIBITION read?
**A.** -29.8%

**Q.** With `CCc1nc(CN2CCCN(CC(O)c3ccccc3)CC2)no1` (configuration not stated) as the compound, how does the INHIBITION read?
**A.** -11.4%

**Q.** With `Cc1ccc(N2CCO[C@H]3CN(Cc4cc(C)on4)CC[C@H]3C2=O)cn1` as the compound, how does the INHIBITION read?
**A.** 48.6%

**Q.** With `CCCc1cc(NCCCC2CCOC2)n2nccc2n1` (configuration not stated) as the compound, how does the INHIBITION read?
**A.** -7.65%

**Q.** Which INHIBITION does the source give for `Cc1cc(C(F)(F)F)nn1CC(C)C(=O)NC(C)C` (configuration not stated) here?
**A.** 42.4%

**Q.** How did the INHIBITION turn out when `Cc1ccc2c(n1)N(CCN(C)C)CCN(C(=O)c1ccsc1)C2` was run?
**A.** 40.4%

**Q.** For `CN[C@@H](C)C(=O)N(Cc1cccc(C)c1)Cc1ccccc1OC`, which INHIBITION is on record?
**A.** 34.1%

**Q.** With `Cc1n[nH]c(C)c1S(=O)(=O)N(C)Cc1nn(C)c(Cl)c1Cl` as the compound, how does the INHIBITION read?
**A.** 23.8%

**Q.** For `O=C(c1ccoc1)N1CCCC1C1CCN(Cc2ccccc2)CC1` (configuration not stated), which INHIBITION is on record?
**A.** 51.1%

**Q.** How did the INHIBITION turn out when `COc1c(Br)c(C(=O)NC2CCCCC2)nn1C` was run?
**A.** -37.1%

**Q.** For `CC(C)c1nn(C)c(N(C)C)c1CNCc1cccc2cccnc12`, which INHIBITION is on record?
**A.** 19.283%

**Q.** How did the INHIBITION turn out when `COCC(=O)N1CCN(c2ccc(C(=O)OC)cc2)CC1C` (configuration not stated) was run?
**A.** -31.4%

**Q.** With `N[C@H]1CN(S(=O)(=O)c2cccnc2)C[C@@H]1C1CC1` as the compound, how does the INHIBITION read?
**A.** 1.98%

**Q.** With `CC(c1nc(C(C)(C)C)no1)N1CCN(Cc2ccc(C#N)cc2)CC1` (configuration not stated) as the compound, how does the INHIBITION read?
**A.** -4.94%

**Q.** For `Cc1cc(C(=O)NCC(C)N2CCc3ccccc32)on1` (configuration not stated), which INHIBITION is on record?
**A.** -25.9%

**Q.** Which INHIBITION does the source give for `Cc1ccc(CN2CCC3(CC2)CC(c2cccnc2)CO3)s1` (configuration not stated) here?
**A.** 50.1%

**Q.** Which INHIBITION does the source give for `Cc1cnn(CCC(=O)N2CCN(C(=O)C3CC3)[C@@H]3CS(=O)(=O)C[C@@H]32)c1` here?
**A.** 3%
